# Source: PubChem BioAssay (NCI)
# Compounds without any hit were thinned out: in the full panel of roughly 79,000, 15% have a hit. Unmarked numbers belong to inactive results. Active and inactive are the calls of the source. Rule as the data show it: active = growth inhibition above about 70%; inactive = the rest.
# How the values were obtained:
# [1] = NCI Yeast Anticancer Drug Screen. Data for the rad52 strain (AID 147);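 also: 0% = growth of vehicle-treated control cultures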; details: S. cerevisiae rad52 mutant growth inhibition, stronger effect = higher value
# In short: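 Growth of repair-deficient yeast cells was compared between compound-treated and vehicle-treated cultures to give percent inhibition.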
# [2] = NCI Yeast Anticancer Drug Screen. Data for the wt1 strain (AID 149);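 also: 0% = growth of vehicle-treated wt1 cultures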; details: S. cerevisiae wt1 strain (SPY 50644) growth inhibition, stronger effect = higher value
# In short: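 Measured: growth of wt1 yeast under compound versus vehicle treatment, reported as inhibition.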
# [3] = NCI Yeast Anticancer Drug Screen. Data for the rad50EPP+ strain (AID 151);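 also: 0% = growth of vehicle-treated control cultures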; details: S. cerevisiae rad50 mutant strain, stronger effect = higher value
# In short: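 Measured: growth inhibition of rad50EPP+ yeast. Reference: vehicle-treated controls. Screen uses strains with defined genetic alterations in DNA damage repair or cell cycle control.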
# [4] = NCI Yeast Anticancer Drug Screen. Data for the mgt1 strain (AID 153); details: S. cerevisiae mgt1 mutant growth inhibition, stronger effect = higher value
# In short: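 Compounds were applied to mgt1 mutant yeast, and growth was then compared against vehicle-treated control cultures to give percent inhibition.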
# [5] = NCI Yeast Anticancer Drug Screen. Data for the rad50 strain (AID 155);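 also: 0% = growth of vehicle-only cultures of the same strain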; details: S. cerevisiae rad50 strain growth inhibition, stronger effect = higher value
# In short: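 Growth of the mutant yeast was measured after compound exposure and referenced to vehicle-treated cultures.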
# [6] = NCI Yeast Anticancer Drug Screen. Data for the mec2-1 strain (AID 157); details: S. cerevisiae mec2-1 strain, stronger effect = higher value
# In short: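 Compounds were applied to mec2-1 yeast cells. Their growth was then compared with that of vehicle-treated cultures to give growth inhibition.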
# [7] = NCI Yeast Anticancer Drug Screen. Data for the rad14 strain (AID 159);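 also: 0% = growth of vehicle-treated control cultures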; details: S. cerevisiae rad14 strain growth inhibition, stronger effect = higher value
# In short: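 Here, inhibition of yeast growth was measured after compound exposure, using a strain with a genetic defect in DNA damage repair and vehicle-treated cultures as the reference.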
# [8] = NCI Yeast Anticancer Drug Screen. Data for the sgs1 mgt1 strain (AID 161);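 also: 0% = growth of cultures given vehicle only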; details: S. cerevisiae sgs1 mgt1 strain, stronger effect = higher value
# In short: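 Percent growth inhibition was derived by comparing compound-exposed mutant yeast with vehicle-exposed cultures. The strain carries alterations in DNA damage repair.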
# [9] = NCI Yeast Anticancer Drug Screen. Data for the cln2 rad14 strain (AID 165);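 also: 0% = growth equal to vehicle treated cultures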; details: S. cerevisiae cln2 rad14 strain, stronger effect = higher value
# In short: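 Strain: cln2 rad14 yeast, altered in cell cycle control and DNA damage repair. Read-out: growth inhibition vs vehicle.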
# [10] = NCI Yeast Anticancer Drug Screen. Data for the bub3 strain (AID 167); details: S. cerevisiae bub3 mutant strain, stronger effect = higher value
# In short: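 Whole-cell yeast assay. The mutant strain was incubated with compounds, and growth inhibition was determined by comparison with vehicle-treated cells.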
# [11] = NCI Yeast Anticancer Drug Screen. Data for the wt2 strain (AID 169);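 also: 0% = growth of vehicle-treated yeast cultures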; details: S. cerevisiae wt2 strain growth inhibition, stronger effect = higher value
# In short: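 Growth of compound-treated yeast is measured and expressed as inhibition relative to vehicle-only controls.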
# [12] = NCI Yeast Anticancer Drug Screen. Data for the mlh1 strain (AID 171);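 also: 0% = growth of vehicle-treated control cultures of the same strain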; details: S. cerevisiae mlh1 strain growth inhibition, stronger effect = higher value
# In short: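 Test agents were incubated with yeast bearing a defined DNA damage repair or cell cycle control alteration; values are growth inhibition normalised to vehicle-treated cultures.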
# [13] = NCI Yeast Anticancer Drug Screen. Data for the sgs1 strain (AID 173);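 also: 0% = growth of vehicle-only control cultures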; details: S. cerevisiae sgs1 mutant, stronger effect = higher value
# In short: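 Strain with an altered DNA repair or cell cycle pathway exposed to compound. Growth then measured. Value = inhibition versus vehicle control.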
# [14] = NCI Yeast Anticancer Drug Screen. Data for the mlh1 rad18 strain (AID 175); details: S. cerevisiae mlh1 rad18 strain growth inhibition, stronger effect = higher value
# In short: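 A repair-deficient yeast strain is exposed to test compound, and growth is scored relative to vehicle-treated controls.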
# [15] = NCI Yeast Anticancer Drug Screen. Data for the rad18 strain (AID 177); details: S. cerevisiae rad18 mutant growth inhibition, stronger effect = higher value
# In short: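 DNA-repair-defective yeast; compound treatment; growth inhibition scored against vehicle.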
# [16] = at 5.0 µM (retest, dose inferred, filed as 0.5)
# [17] = at 50.0 µM (retest, dose inferred, filed as 5.0)
smiles,measurement,setting,value
CC(=O)Oc1cc(-c2cc(OC(C)=O)c(OC(C)=O)c3ccccc23)c2ccccc2c1OC(C)=O,growth inhibition,[1]; at 1.2 µM,3%
same,growth inhibition,[1]; at 3.7 µM,4%
same,growth inhibition,[1]; at 11.0 µM,7%
same,growth inhibition,[1]; at 33.0 µM,13%
same,growth inhibition,[1]; at 100.0 µM,79% (active)
same,growth inhibition,[2]; at 1.2 µM,8%
same,growth inhibition,[2]; at 3.7 µM,12%
same,growth inhibition,[2]; at 11.0 µM,10%
same,growth inhibition,[2]; at 33.0 µM,12%
same,growth inhibition,[2]; at 100.0 µM,59%
same,growth inhibition,[3]; at 1.2 µM,3%
same,growth inhibition,[3]; at 3.7 µM,6%
same,growth inhibition,[3]; at 11.0 µM,12%
same,growth inhibition,[3]; at 33.0 µM,19%
same,growth inhibition,[3]; at 100.0 µM,21%
same,growth inhibition,[4]; at 1.2 µM,5%
same,growth inhibition,[4]; at 3.7 µM,5%
same,growth inhibition,[4]; at 11.0 µM,5%
same,growth inhibition,[4]; at 33.0 µM,13%
same,growth inhibition,[4]; at 100.0 µM,82% (active)
same,growth inhibition,[5]; at 1.2 µM,4%
same,growth inhibition,[5]; at 3.7 µM,8%
same,growth inhibition,[5]; [16],22%
same,growth inhibition,[5]; at 11.0 µM,12%
same,growth inhibition,[5]; at 33.0 µM,24%
same,growth inhibition,[5]; [17],82% (active)
same,growth inhibition,[5]; at 50.0 µM,83.5% (active)
same,growth inhibition,[5]; at 100.0 µM,86% (active)
same,growth inhibition,[6]; at 1.2 µM,2%
same,growth inhibition,[6]; at 3.7 µM,9%
same,growth inhibition,[6]; [16],14%
same,growth inhibition,[6]; at 11.0 µM,12%
same,growth inhibition,[6]; at 33.0 µM,24%
same,growth inhibition,[6]; [17],70% (active)
same,growth inhibition,[6]; at 50.0 µM,82.6% (active)
same,growth inhibition,[6]; at 100.0 µM,79% (active)
same,growth inhibition,[7]; at 1.2 µM,1%
same,growth inhibition,[7]; at 3.7 µM,3%
same,growth inhibition,[7]; at 11.0 µM,7%
same,growth inhibition,[7]; at 33.0 µM,43%
same,growth inhibition,[7]; at 100.0 µM,95% (active)
same,growth inhibition,[8]; [16],24%
same,growth inhibition,[8]; [17],85% (active)
same,growth inhibition,[8]; at 50.0 µM,87% (active)
same,growth inhibition,[9]; [16],7%
same,growth inhibition,[9]; [17],56%
same,growth inhibition,[9]; at 50.0 µM,38%
same,growth inhibition,[10]; at 1.2 µM,3%
same,growth inhibition,[10]; at 3.7 µM,4%
same,growth inhibition,[10]; [16],17%
same,growth inhibition,[10]; at 11.0 µM,7%
same,growth inhibition,[10]; at 33.0 µM,26%
same,growth inhibition,[10]; [17],93% (active)
same,growth inhibition,[10]; at 50.0 µM,86.8% (active)
same,growth inhibition,[10]; at 100.0 µM,87% (active)
same,growth inhibition,[11]; at 1.2 µM,10%
same,growth inhibition,[11]; at 3.7 µM,9%
same,growth inhibition,[11]; at 11.0 µM,8%
same,growth inhibition,[11]; at 33.0 µM,11%
same,growth inhibition,[11]; at 100.0 µM,86% (active)
same,growth inhibition,[12]; at 1.2 µM,1%
same,growth inhibition,[12]; at 3.7 µM,3%
same,growth inhibition,[12]; at 11.0 µM,6%
same,growth inhibition,[12]; at 33.0 µM,23%
same,growth inhibition,[12]; at 100.0 µM,93% (active)
same,growth inhibition,[13]; at 1.2 µM,7%
same,growth inhibition,[13]; at 3.7 µM,10%
same,growth inhibition,[13]; at 11.0 µM,11%
same,growth inhibition,[13]; at 33.0 µM,16%
same,growth inhibition,[13]; at 100.0 µM,82% (active)
same,growth inhibition,[14]; [16],19%
same,growth inhibition,[14]; [17],96% (active)
same,growth inhibition,[14]; at 50.0 µM,93.6% (active)
same,growth inhibition,[15]; at 1.2 µM,1%
same,growth inhibition,[15]; at 3.7 µM,6%
same,growth inhibition,[15]; at 11.0 µM,10%
same,growth inhibition,[15]; at 33.0 µM,26%
same,growth inhibition,[15]; at 100.0 µM,90% (active)
Cc1ccc(Cl)c2[nH]c(-c3ccccc3)cc(=O)c12,growth inhibition,[1]; at 1.2 µM,-1%
same,growth inhibition,[1]; at 3.7 µM,-1%
same,growth inhibition,[1]; at 11.0 µM,1%
same,growth inhibition,[1]; at 33.0 µM,2%
same,growth inhibition,[1]; at 100.0 µM,3%
same,growth inhibition,[2]; at 1.2 µM,-3%
same,growth inhibition,[2]; at 3.7 µM,-3%
same,growth inhibition,[2]; at 11.0 µM,-4%
same,growth inhibition,[2]; at 33.0 µM,-2%
same,growth inhibition,[2]; at 100.0 µM,0%
same,growth inhibition,[3]; at 1.2 µM,1%
same,growth inhibition,[3]; at 3.7 µM,2%
same,growth inhibition,[3]; at 11.0 µM,6%
same,growth inhibition,[3]; at 33.0 µM,9%
same,growth inhibition,[3]; at 100.0 µM,6%
same,growth inhibition,[4]; at 1.2 µM,-5%
same,growth inhibition,[4]; at 3.7 µM,-3%
same,growth inhibition,[4]; at 11.0 µM,19%
same,growth inhibition,[4]; at 33.0 µM,-25%
same,growth inhibition,[4]; at 100.0 µM,-4%
same,growth inhibition,[5]; at 1.2 µM,-1%
same,growth inhibition,[5]; at 3.7 µM,0%
same,growth inhibition,[5]; [16],-10%
same,growth inhibition,[5]; at 11.0 µM,-29%
same,growth inhibition,[5]; at 33.0 µM,0%
same,growth inhibition,[5]; [17],13%
same,growth inhibition,[5]; at 50.0 µM,29.2%
same,growth inhibition,[5]; at 100.0 µM,0%
same,growth inhibition,[6]; at 1.2 µM,0%
same,growth inhibition,[6]; at 3.7 µM,-3%
same,growth inhibition,[6]; [16],-11%
same,growth inhibition,[6]; at 11.0 µM,0%
same,growth inhibition,[6]; at 33.0 µM,-2%
same,growth inhibition,[6]; [17],10%
same,growth inhibition,[6]; at 50.0 µM,40.6%
same,growth inhibition,[6]; at 100.0 µM,0%
same,growth inhibition,[7]; at 1.2 µM,-2%
same,growth inhibition,[7]; at 3.7 µM,-6%
same,growth inhibition,[7]; at 11.0 µM,-2%
same,growth inhibition,[7]; at 33.0 µM,-12%
same,growth inhibition,[7]; at 100.0 µM,1%
same,growth inhibition,[8]; [16],-28%
same,growth inhibition,[8]; [17],12%
same,growth inhibition,[8]; at 50.0 µM,55.5%
same,growth inhibition,[9]; [16],-9%
same,growth inhibition,[9]; [17],-2%
same,growth inhibition,[9]; at 50.0 µM,13.4%
same,growth inhibition,[10]; at 1.2 µM,-2%
same,growth inhibition,[10]; at 3.7 µM,-2%
same,growth inhibition,[10]; [16],-17%
same,growth inhibition,[10]; at 11.0 µM,7%
same,growth inhibition,[10]; at 33.0 µM,0%
same,growth inhibition,[10]; [17],93% (active)
same,growth inhibition,[10]; at 50.0 µM,72% (active)
same,growth inhibition,[10]; at 100.0 µM,2%
same,growth inhibition,[11]; at 1.2 µM,-2%
same,growth inhibition,[11]; at 3.7 µM,-1%
same,growth inhibition,[11]; at 11.0 µM,-1%
same,growth inhibition,[11]; at 33.0 µM,-1%
same,growth inhibition,[11]; at 100.0 µM,-1%
same,growth inhibition,[12]; at 1.2 µM,0%
same,growth inhibition,[12]; at 3.7 µM,-2%
same,growth inhibition,[12]; at 11.0 µM,-4%
same,growth inhibition,[12]; at 33.0 µM,-2%
same,growth inhibition,[12]; at 100.0 µM,0%
same,growth inhibition,[13]; at 1.2 µM,-3%
same,growth inhibition,[13]; at 3.7 µM,-4%
same,growth inhibition,[13]; at 11.0 µM,-4%
same,growth inhibition,[13]; at 33.0 µM,-3%
same,growth inhibition,[13]; at 100.0 µM,0%
same,growth inhibition,[14]; [16],-18%
same,growth inhibition,[14]; [17],94% (active)
same,growth inhibition,[14]; at 50.0 µM,62.8%
same,growth inhibition,[15]; at 1.2 µM,-5%
same,growth inhibition,[15]; at 3.7 µM,-1%
same,growth inhibition,[15]; at 11.0 µM,-6%
same,growth inhibition,[15]; at 33.0 µM,-24%
same,growth inhibition,[15]; at 100.0 µM,14%
